High-throughput results as filed in PubChem.
p53 reactivation: qHTS assay for re-activators of p53 using a Luc reporter; H1299 p53-A138V BP100-luciferase reporter, luminescence, 24 h; Potency, µM (series often up to 92.2 µM), for the others: at the top dose activity change, positive = activation, actives largely listed as activators; 0.063% of 320,000 active; further: potency means the concentration at half of the fitted maximal effect; % of control where 0% means no effect; nearly all actives have a fitted effect of over 45% in size
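H1299 (p53-null), stable ts p53-A138V + BP100-Luc; 1000 cells/well, Opti-MEM/10% FBS; cpd 4 pt, 1:5; 24 h, 37 deg C, 5% CO2; detection reagent 10 min RT; luminescence.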
Nrf2 activator: qHTS of Nrf2 Activators; AREc32 ARE-luciferase reporter (MCF7-derived line), luminescence, 24 h; Potency, µM (top dose mostly 46.1 µM), for inactives: at the top dose activation, usual class: activators; 0.31% of 410,000 active; AID 624171, 2012; further: potency means the concentration at half of the fitted maximal effect; % of control where 0% means no effect; nearly all actives have a fitted effect of over 65% in size
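Cells of the AREc32 ARE-luciferase line are plated in OPTI-MEM containing 5% FBS and left overnight at 37 deg C. Compounds are pinned in, incubation continues 24 hr, and firefly luciferase signal is then measured.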
Nrf2 block: Nrf2 qHTS screen for inhibitors; A549 ARE-Fluc reporter, luciferase luminescence, 18-24 h; Potency, µM (highest dose often 46 µM), for the others: at the top dose activity change, negative = inhibition, usual class: inhibitors; 2.1% of 360,000 active; AID 504444, 2011; further: potency means the concentration at half of the fitted maximal effect; on the % scale 0 is the no-effect control and ±100 the full control effect; nearly all actives have a fitted effect of over 60% in size
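A549 ARE_Fluc cells, 5000/well, 5% FBS OPTI-MEM; compounds in dose-response, 18-24 h at 37 °C/5% CO2; CellTiter-Fluor viability read (Ex 405/Em 525), then BugLite luciferase luminescence = Nrf2 activity.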
A549 tox: Nrf2 qHTS screen for inhibitors: counterscreen for cytotoxicity; A549 ARE-Fluc cells, CellTiter-Fluor viability, 18-24 h; Potency, µM (top dose mostly 46 µM), inactives show top-dose activity change, negative = cytotoxicity, most hits filed as inhibitors; 0.16% of 390,000 active; AID 504648, 2011; further: potency means the concentration at half of the fitted maximal effect; on the % scale 0 is the no-effect control and ±100 the full control effect
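A549 ARE-Fluc cells in 5% FBS OPTI-MEM, 5000 cells/well, rested 2 h then exposed to compounds in concentration-response for 18-24 h at 37 °C. Viability by CellTiter-Fluor fluorescence (Ex 405/Em 525) after 30 min; luciferase luminescence (BugLite, 15 min, RT) read afterwards.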
ClpP mod: qHTS Assay for Activators of ClpP; ATP-dependent Clp protease proteolytic subunit (Bacillus subtilis (strain 168)), P80244; purified B. subtilis ClpP, FRET peptide cleavage, 20 min; Potency, µM (titrated, usually from 57.5 µM), for the others: top-dose activity change, negative = active; 1.9% of 340,000 active; AID 651965, 2013; active means well fitted falling curve with a large enough effect; inconclusive means small, poorly fitted or top-dose-only effect; inactive means no such curve, though single readings can be large or run the other way; further: potency means the concentration at half of the fitted maximal effect; the source files actives as falling curves though it sought activators and does not explain the sign; nearly all actives have a fitted effect of over 65% in size
Target sequence (P80244 whole entry, looked up): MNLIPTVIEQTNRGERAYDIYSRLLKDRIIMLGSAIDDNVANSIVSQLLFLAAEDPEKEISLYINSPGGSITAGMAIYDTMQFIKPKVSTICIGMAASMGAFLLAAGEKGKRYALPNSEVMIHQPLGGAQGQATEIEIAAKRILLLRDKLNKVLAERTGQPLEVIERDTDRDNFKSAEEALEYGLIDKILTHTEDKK
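ClpP 10 microg/mL final, pH 8 Tris/KCl buffer with BSA, glycerol, Tween-20; compound pinned in; FRET-FV substrate; RT 20 min; Ex320/Em430; ΔFRET vs ADEP 5.8 microM, DMSO, no enzyme.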
miR-21 act: qHTS Assay for Modulators of miRNAs and/orActivators of miR-21 | HeLa miR-21 FLuc reporter, luciferase, 48 h | Potency, µM (series often up to 38.3 µM), without a hit: at the top dose activity change, positive = activation, usual class: activators | 340,000 tested, under 10 active | AID 2288, 2010;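 further: % of control where 0% means no effect; miR-21 action dims this reporter so a rising signal means less miR-21 action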
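HeLa miR-21-FLuc reporter line, endogenous miR-21; 2000 cells/well in DMEM/10% FBS; compound titration up to ~40uM final, 48 h, 37 degree Celsius; luciferase detection reagent, 15 min lysis, CCD luminescence.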
* = called active by the depositor; [ ] = dose if it differs, or a comment. An excerpt weighted towards active compounds, which were near 3.7% of everything screened. Unless noted, the call rests on the fitted dose curve; in most records, active means well fitted curve in the direction sought with a large enough effect; inconclusive means small, poorly fitted or top-dose-only effect, or another doubt; inactive means no such curve, though single readings can be large; an effect the other way counts as inactive or inconclusive.

For CC(C)(C)C1CCc2c(sc(NC(=O)c3cccc(Cl)c3)c2C(N)=O)C1 (stereo not given) the results were Nrf2 activator 0.0%, Nrf2 block 6.4%, A549 tox 7.2%, ClpP mod -11.0% and miR-21 act -5.7%.
Screening Cc1cc(C)c(C)c(S(=O)(=O)NCc2ccncc2)c1C returned p53 reactivation 0.4%, Nrf2 activator 0.1%, Nrf2 block 13µM*, A549 tox -17.7% and miR-21 act 12.0%.
Screening O=C(Nc1nc(-c2ccccn2)cs1)c1ccc(F)c(S(=O)(=O)N2CCOCC2)c1 returned p53 reactivation inconclusive, Nrf2 activator 2.8%, Nrf2 block 8.2µM*, A549 tox inconclusive and ClpP mod -1.0%.
`COc1ccc(CNC(=S)N/N=C(/C)c2ccccc2)cc1` gave p53 reactivation 28.2µM*, Nrf2 activator 4.9%, Nrf2 block inconclusive, A549 tox -12.0%, ClpP mod -0.4% and miR-21 act -69.5%.
For O=C(CC(=O)N/N=C/c1ccc(C(=O)O)cc1)NCCc1ccccc1 the results were p53 reactivation -18.6%, Nrf2 activator -0.5%, Nrf2 block 2.2%, A549 tox -2.1%, ClpP mod 2.3% and miR-21 act 2.2%.
For COc1cccc(N=Nc2c(N)[nH]n3c(=O)cc(-c4ccccc4)nc23)c1 the results were p53 reactivation 3.5%, Nrf2 activator 3.4%, A549 tox inconclusive, ClpP mod 15.5% and miR-21 act -2.3%.
`CCC1=Nc2cc(C(=O)N3CCC(C)CC3)ccc2Sc2ccc(C)cc21` gave Nrf2 activator 3.7%, Nrf2 block 18.4µM*, A549 tox inconclusive, ClpP mod 0.2% and miR-21 act -6.1%.
`Cc1cc(C)n(C(=O)c2cccc([N+](=O)[O-])c2C)n1` gave Nrf2 activator -1.2%, Nrf2 block -12.2%, A549 tox -0.1%, ClpP mod 2.5% and miR-21 act 0.1%.
`COc1cc(Cl)c(C)cc1Nc1nc2ccccc2n2cnnc12` gave Nrf2 activator 6.9%, Nrf2 block 22.4%, A549 tox 8.7%, ClpP mod -10.0% and miR-21 act -6.1%.
Screening Cc1ccc(C(=O)c2cc([N+](=O)[O-])ccc2N2CCCCC2)cc1 returned p53 reactivation 16.9%, Nrf2 activator 3.3%, Nrf2 block inconclusive, A549 tox 16.4µM*, ClpP mod -7.9% and miR-21 act 19.4%.
CC1Cc2ccccc2N1C(=O)CSc1nnc(-c2ccccc2)c(-c2ccccc2)n1 (stereo not given) was read as p53 reactivation 14.8%, Nrf2 activator -0.2%, Nrf2 block 23.1µM*, A549 tox 0.0%[1.84 µM], ClpP mod -1.6% and miR-21 act -0.6%.
`COc1ccc(OC)c(CCNC(=O)c2cc3cccc4c3n2CCS4)c1` gave Nrf2 activator 3.3%, Nrf2 block -21.5%, A549 tox -2.3%, ClpP mod 31.6µM* and miR-21 act 8.2%.
For CCCCc1nn2c(=O)cc(COC(=O)c3ccccc3NC(=O)c3cccc(C)c3)nc2s1 the results were Nrf2 activator 0.1%, A549 tox 2.0%, ClpP mod -1.3% and miR-21 act -1.8%.
Screening Cc1cc(F)ccc1S(=O)(=O)Nc1ccccc1C(=O)Nc1ccccc1N1CCOCC1 returned p53 reactivation 5.0%, Nrf2 activator -0.1%, Nrf2 block 20.6µM*, A549 tox -2.1%, ClpP mod -4.6% and miR-21 act 4.0%.
CCN(C(=O)C(C)N1C(=O)/C(=C/c2ccco2)SC1=S)C1CCS(=O)(=O)C1 (stereo not given) was read as p53 reactivation -23.4%, Nrf2 activator 25.2%, Nrf2 block inconclusive, A549 tox 14.6µM*, ClpP mod 0.6% and miR-21 act 0.1%.
For COc1ccc(N2CC(NC(=O)Cc3cccs3)CC2=O)cc1OC (stereo not given) the results were Nrf2 activator 0.4%, A549 tox -3.0%, ClpP mod -2.1% and miR-21 act 1.3%.
Screening N#Cc1c(C(F)(F)F)cc(-c2ccccc2)[nH]c1=O returned p53 reactivation -4.0%, Nrf2 activator 0.1%, Nrf2 block -14.6%, A549 tox -10.5%, ClpP mod inconclusive and miR-21 act 5.2%.
For COc1ccc(/C=N/n2c(N)c(S(=O)(=O)c3cccs3)c3nc4ccccc4nc32)cc1OC the results were p53 reactivation -4.4%, Nrf2 activator -0.9%, Nrf2 block inconclusive, A549 tox -13.5%, ClpP mod 12.6µM* and miR-21 act -6.0%.
Cc1nc2ccccc2c2oc(C(=O)NCCCN3CCCC(C)C3)cc12 (stereo not given) was read as p53 reactivation -7.3%, Nrf2 activator 8.4%, Nrf2 block inconclusive, A549 tox 20.6µM*, ClpP mod inconclusive and miR-21 act 21.8%.
For Cc1ccc(N(C(=O)COc2ccccc2C)S(=O)(=O)c2ccc(Cl)cc2)cc1 the results were Nrf2 activator 3.5%, Nrf2 block -26.5%, A549 tox 2.0%, ClpP mod 0.708µM* and miR-21 act 9.6%.
CCOC(=O)C1CCN(c2nc(C)cc(C)c2C#N)CC1 was read as p53 reactivation -0.5%, Nrf2 activator 0.4%, Nrf2 block -3.1%, A549 tox 0.0% and miR-21 act -10.9%.
`Cc1cc(-c2ccccc2C(=O)O)on1` gave p53 reactivation -6.6%, Nrf2 activator -1.0%, Nrf2 block -6.7%, A549 tox -8.0%, ClpP mod 0.5% and miR-21 act -3.7%.
`CC(=O)c1ccc(NC(=O)c2nc3ccccc3n(C)c2=O)cc1` gave Nrf2 activator 21.3%, A549 tox -2.9%, ClpP mod 1.0% and miR-21 act -36.9%.
Screening Cc1[nH]n(-c2ccccc2)c(=O)c1C(=O)c1ccccc1 returned p53 reactivation 6.0%, Nrf2 activator -0.4%, Nrf2 block inconclusive, A549 tox inconclusive and miR-21 act 28.4%.
Cc1ccc(C)c(S(=O)(=O)Nc2ccccc2C(=O)Nc2ccccc2N2CCOCC2)c1 was read as p53 reactivation -4.3%, Nrf2 activator 0.3%, Nrf2 block 23.1µM*, A549 tox -14.9%, ClpP mod -7.4% and miR-21 act 0.1%.
CCOC(=O)c1c(-c2ccccc2)[nH]c2ccc(O)cc12 was read as p53 reactivation 2.0%, Nrf2 activator -0.4%, A549 tox -4.1%, ClpP mod 31.6µM* and miR-21 act -1.7%.
